# NPR1 activator = GC-A stimulated cGMP production enhancers – HEK293 GC-A cells, cGMP TR-FRET, EC30 ANP, primary screen; Atrial natriuretic peptide receptor 1 (Homo sapiens), P16066; hit rate 0.14% among 370,000; 0% at EC30 ANP, 100% saturating ANP; activation, % at 10 µM; in the data active means activation above about 40%
# PfM18AAP inh = PfM18AAP inhibitors, malaria aminopeptidase, primary screen, biochemical, QFRET, recombinant enzyme. M18 aspartyl aminopeptidase (Plasmodium falciparum 3D7). H-Glu-NHMec fluorogenic cleavage. inhibition, % at 7.35 µM. hit rate 1.2% among 290,000. AID 1822, 2009;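 active means inhibition above the campaign mean inhibition over all tested compounds plus 3 SD, cut at about 28% in these data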;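 further: 0% = plate median of test compound wells and 100% = 2 mM ZnCl2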
# NPR2 activator = human GC-B receptor activators, primary screen, HEK293 GC-B cells, cGMP TR-FRET, EC30 CNP | 0% at EC30 CNP, 100% saturating CNP | activation, % at 10 µM | hit rate 0.11% among 370,000;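 active means activation at 10 µM reaching about 35% in either raw or pattern-adjusted values, limit read from the data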
# Target sequence (P20594 whole entry, looked up): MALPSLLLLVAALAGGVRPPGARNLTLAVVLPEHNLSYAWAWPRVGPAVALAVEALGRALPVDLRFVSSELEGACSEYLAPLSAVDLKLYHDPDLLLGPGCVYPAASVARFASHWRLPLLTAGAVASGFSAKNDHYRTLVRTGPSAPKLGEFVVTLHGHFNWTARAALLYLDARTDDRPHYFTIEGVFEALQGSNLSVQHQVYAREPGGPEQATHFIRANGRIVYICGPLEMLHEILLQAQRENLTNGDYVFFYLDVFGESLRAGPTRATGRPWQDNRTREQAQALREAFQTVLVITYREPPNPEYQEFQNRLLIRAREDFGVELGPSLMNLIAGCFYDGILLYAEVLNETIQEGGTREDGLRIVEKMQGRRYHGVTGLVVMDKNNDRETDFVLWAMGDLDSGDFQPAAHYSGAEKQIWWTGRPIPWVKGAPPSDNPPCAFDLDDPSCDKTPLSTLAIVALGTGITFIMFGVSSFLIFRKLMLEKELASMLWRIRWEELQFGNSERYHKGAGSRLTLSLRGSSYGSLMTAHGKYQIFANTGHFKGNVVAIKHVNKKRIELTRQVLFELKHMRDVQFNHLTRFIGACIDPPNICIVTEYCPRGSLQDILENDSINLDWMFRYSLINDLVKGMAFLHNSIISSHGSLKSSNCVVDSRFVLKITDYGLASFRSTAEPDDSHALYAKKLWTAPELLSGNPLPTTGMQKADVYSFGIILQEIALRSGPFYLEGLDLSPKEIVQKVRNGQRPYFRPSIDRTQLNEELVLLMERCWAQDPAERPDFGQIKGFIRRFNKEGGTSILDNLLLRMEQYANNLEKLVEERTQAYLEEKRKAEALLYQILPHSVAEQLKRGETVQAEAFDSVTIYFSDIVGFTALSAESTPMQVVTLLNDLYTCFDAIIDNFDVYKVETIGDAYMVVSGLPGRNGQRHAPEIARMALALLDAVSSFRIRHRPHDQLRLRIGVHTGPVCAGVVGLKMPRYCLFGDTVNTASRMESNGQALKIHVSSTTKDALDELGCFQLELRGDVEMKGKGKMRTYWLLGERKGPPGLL
# Rce1 inhib = yeast Rce1p protease inhibitors, primary screen, biochemical, fluorescence, cell-free homogeneous. CAAX prenyl protease 2 (Saccharomyces cerevisiae (strain ATCC 204508 / S288c)), Q03530. yeast membranes, quenched prenylated peptide cleavage fluorescence. calls only. hit rate 0.27% among 290,000. AID 2563, 2010;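 active means fall in fluorescence gain of 50% or more versus controls, with final raw signal at or below 3038400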;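 further: plate controls were neutral control wells for no effect and wells lacking membranes for full effect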
# PLC-gamma1 inh = PLC-gamma1 enzyme inhibitors, primary screen, biochemical, fluorescence, purified enzyme; 1-phosphatidylinositol 4,5-bisphosphate phosphodiesterase gamma-1 (Homo sapiens), P19174; fluorogenic substrate; inhibition, % at 12.2 µM; hit rate 0.84% among 370,000; in the data active means inhibition above about 9.5%
# PLC-beta3 inh = human PLC-beta3 inhibitors, primary screen, biochemical, fluorescence; 1-phosphatidylinositol 4,5-bisphosphate phosphodiesterase beta-3 (Homo sapiens), Q01970; Purified PLC-beta3, fluorogenic substrate; inhibition, % at 12.2 µM; hit rate 0.18% among 370,000; AID 720704, 2013; in the data active means inhibition above about 11%;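 further: 0% = median of compound wells on plate and 100% = full blocker control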
# Starred values were filed as active, the others as inactive; i = inactive; . = not tested or not shown; + = active, no number. Rows were chosen to be rich in hits. Some 2.2% of all compounds tested hit in one or more screens of this group.
SMILES,NPR1 activator,PfM18AAP inh,NPR2 activator,Rce1 inhib,PLC-gamma1 inh,PLC-beta3 inh
COc1ccccc1C(O)P(=O)(OCC(C)C)c1ccc(N(C)C)cc1 (stereo not given),-3,-3,3,i,1,-6
O=C(Nc1ccc(C(=O)O)cc1)/C(=C\c1ccco1)NC(=O)c1ccccc1Cl,-3,30*,0,i,-60,-97
C=CCN1C/C(=C/c2ccccc2)N2C(=O)CC(c3ccccc3)N=C12 (stereo not given),-5,.,-7,.,-2,-16
O=C(c1ccco1)N1CCN=C1SCc1c(F)cccc1Cl,8,9,8,i,0,-2
c1ccc(N(c2ccccc2)c2nc(-n3ccnc3)nc(-n3ccnc3)n2)cc1,-33,3,-22,i,0,-1
O=C(Nc1ccccc1)C1CCCCC1,4,-7,-4,i,5,3
CCCOc1ccccc1N/C(=N\S(=O)(=O)c1ccc(C)cc1)Nc1nc(C)cc(C)n1,45*,-2,54*,i,4,3
Cn1cccc1C(=O)N1CCN(S(=O)(=O)c2ccc([N+](=O)[O-])cc2)CC1,2,.,1,.,-2,2
Cc1nc(Cl)cc(N/N=C/c2ccc(O)cc2O)n1,7,31*,-9,.,-15,-27
CCOC(=O)[C@]12CCCC3=C1N(CCC3)C(=O)[C@@H](CC(=O)NCCCCc1ccccc1)C2,5,.,-3,.,0,0
N#CC1=C2SCN(c3ccccc3)CN2C(=O)CC1c1c(Cl)cccc1Cl (stereo not given),-2,36*,0,i,-3,-6
CCOc1ccccc1C(=O)N1CCC(Oc2cccnc2)CC1,2,.,-7,.,3,1
Cc1ccc(CNC(=O)O[C@H]2CC[C@@]34CCCN3C(=O)CCC[C@H]4C2)o1,-2,.,0,.,2,0
[O-][n+]1ccccc1C(O)CSc1ccccc1 (stereo not given),5,.,-5,.,0,-2
COc1cc(/C=C/C(=O)c2ccccc2)cc(OC)c1OC,4,.,-11,.,1,-3
Oc1cc(-n2cccn2)c(O)cc1-n1cccn1,5,85*,1,i,-8,-24
CN1[C@H](Cc2ccccc2)COc2cc(N3CCSCC3)ccc2S1(=O)=O,3,.,3,.,2,0
C#CCNC(=O)C[C@H]1C[C@@]2(C(=O)OC)C(=C[C@H](C(C)C)O[C@@H]2C2CC2)N(Cc2ccc3c(c2)OCO3)C1=O,-8,.,-14,.,2,3
COc1cccc2sc(NNC(=O)C3COc4ccccc4O3)nc12 (stereo not given),0,27,1,i,-7,-12
CCOc1ccc(-n2c(SCC(=O)Nc3ccc(S(=O)(=O)Nc4nccs4)cc3)nnc2-c2ccccc2)cc1,-1,.,-1,.,-3,-3
CN(C)c1ccc2c(c1)OC(N)=C(C#N)C2c1cccc(F)c1 (stereo not given),.,30*,.,i,.,.
CC(C)CNC(=O)OCc1cn(Cc2cccc(Cl)c2)nn1,3,.,2,.,4,2
O=[N+]([O-])c1ccc(N2CCN(c3ccccc3Cl)CC2)cn1,-20,32*,-4,i,5,0
Cc1ccc(Nc2c(-c3ccccc3O)nc3ncccn23)cc1,54*,7,17,i,-19,-37
C=CCN1C(=O)[C@@H](CC(=O)N2CCN(C(=O)OCC)CC2)[C@]2(C(=O)OC)CCCCC=C12,2,.,8,.,-2,1
SMILES,NPR1 activator,PfM18AAP inh,NPR2 activator,Rce1 inhib,PLC-gamma1 inh,PLC-beta3 inh
O=C(CCC(=O)Nc1nnc(C2CCCCC2)s1)Nc1ccccc1,0,0,-3,i,0,-5
S=C(NCc1ccccn1)Nc1cccc(Cl)c1,-2,30*,-3,i,-1,-6
CCc1nnc(NC(=O)CSc2nnc(CSc3nc(C)cc(C)n3)n2CC)s1,.,1,.,.,.,.
CCc1ccc(OC2=NS(=O)(=O)c3ccccc32)cc1,3,1,7,i,1,-1
CCOc1ccccc1C1C(C#N)=C(N)Oc2cc(N)ccc21 (stereo not given),10,28*,4,i,-266,-406
O=C1CSC(=S)N1/N=C/c1cc(Br)c(O)c(Br)c1,.,40*,.,i,.,.
COc1ccc(C[C@H]2c3cc(O)c(OC)cc3CC[N+]2(C)[O-])cc1O (stereo not given in full),-7,.,-4,+,-49,-69
Nc1nonc1-n1nnc(C(=O)N/N=C/c2cccc(Cl)c2)c1CSc1ccc(Cl)cc1,-4,0,3,+,0,0
O=C1ON=C(c2ccc([N+](=O)[O-])cc2)/C1=C/c1ccccc1O,26,29*,0,i,2,-2
CCOc1cc(S(=O)(=O)N(Cc2ccccc2)Cc2ccccc2)c(OCC)cc1-n1cnnn1,-8,-1,-6,+,-2,0
NC(=O)CCCn1c(C(=O)c2cc(Cl)c(N)c(Cl)c2)c2ccc([N+](=O)[O-])cc2[n+]1[O-],-6,.,58*,i,-5,-11
c1coc(-c2nnc(-c3ccco3)nn2)c1,2,54*,2,i,1,-15
CN1CCCC(n2nc(Cc3ccc(Cl)cc3)c3ccccc3c2=O)CC1 (stereo not given),-15,.,118*,i,1,-2
CN(C)/C=C1\C(=O)ON=C1c1ccccc1,0,-3,-2,i,0,1
CCN1CCN(c2ccc(NC(=O)c3cccc(OCc4ccccc4)c3)cc2)CC1,7,5,-3,+,5,0
COC(=O)c1cc(-c2ccc(Oc3ccccc3)cc2)c(=O)n2c1CCC2,1,.,-6,.,-36,-48
CC(C)CCn1c(=O)c2ccccc2n2c(CCl)nnc12,17,-5,6,i,0,-6
CCOC(=O)N1CCC(=NNc2nc3ccccc3s2)CC1,4,29*,-3,.,-28,-52
CC(=O)N1CCN(c2cc(-c3ccco3)nc3cc(-c4ccccc4)nn23)CC1,-2,.,2,.,i,i
CC(C)c1ccc(S(=O)(=O)N2CCN(CC(=O)Nc3ccc(Cl)cc3F)CC2)cc1,-1,.,-6,.,-1,-4
CN1C(=O)C(O)(CC(=O)/C=C/c2ccco2)c2cc(Br)ccc21 (stereo not given),-1,-3,4,i,0,-3
O=C(OC12CCCN(C1)/C(=C/c1ccccc1)C2)C1CCCCC1 (stereo not given),-1,.,-4,.,0,-2
Cc1ccc(NC(=O)NC(=O)CN2CCN(c3ccc(O)cc3)CC2)c(C)c1,0,30*,3,.,-2,-8
Cc1sc2c3ccsc3ccc2[n+]1C,17,30*,16,i,3,3
